Reference: PubChem BioAssay (NCATS)
Records with an inconclusive call do not appear. Calls of active or inactive are those of the source. Unless noted, the call rests on the fitted dose curve; in most records, active means well fitted inhibition curve with a large enough effect; inconclusive means small, poorly fitted or top-dose-only effect; inactive means flat fitted curve, though single readings scatter.

Columns and labels:
[1] = qHTS drug screen for cell cycle checkpoint inhibitors in PARPi-resistant BRCA-mutant ovarian cancer cell lines. (AID 1963452; calls by dose curve); conditions: PEO1/OlaR viability, CellTiter-Glo luminescence, 96 h; for Z-AUC: stronger effect = lower value
Method in brief: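 PEO1, PEO4 and PEO1/OlaR ovarian cancer cells, 600 per well, exposed 96 h at 37C to a dilution series. Viability read by CellTiter-Glo luminescence, normalized to DMSO and empty wells; activity summarized as Z-AUC.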

[2] = qHTS for identification of novel therapeutic agents for treatment of microphthalmiaassociated transcription factor (MiT) renal cell carcinoma (RCC) (AID 1963991; calls by dose curve); conditions: CellTiter-Glo, 48 h; for z-score: stronger effect = lower value
Method in brief: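 Curves over 11 concentrations were fitted to CellTiter-Glo luminescence, scaled between empty wells (0%) and DMSO (100%) viability. Cells were UOK109, UOK124 and UOK145 TFE3-fusion RCC lines at 500/well, exposed 48 hours at 37 C.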

3D7 = assay: qHTS profiling for inhibitors of Plasmodium falciparum proliferation (AID 504749); further: nearly all actives have a fitted effect of over 60% in size; conditions: P. falciparum in erythrocytes, SYBR Green DNA, 72 h; series mostly up to 28.7 µM
Method in brief: (§1)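 In a 72 h erythrocytic culture (37 C, humidified, 5% CO2) at 2.5% hematocrit and 0.3% starting parasitemia, compounds were tested; SYBR Green I in detergent lysis buffer stained parasite DNA overnight.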

7G8 = assay: as above; conditions: P. falciparum in erythrocytes, SYBR Green DNA, 72 h; series mostly up to 28.7 µM
Method in brief: as §1

AA1029 = assay: as above; conditions: P. falciparum in erythrocytes, SYBR Green DNA, 72 h; series mostly up to 28.7 µM
Method in brief: as §1

AS120 = assay: as above; conditions: P. falciparum in erythrocytes, SYBR Green DNA, 72 h; series mostly up to 28.7 µM
Method in brief: as §1

ATS189 = assay: as above; conditions: P. falciparum in erythrocytes, SYBR Green DNA, 72 h; series mostly up to 28.7 µM
Method in brief: as §1

ATS95 = assay: as above; conditions: P. falciparum in erythrocytes, SYBR Green DNA, 72 h; series mostly up to 28.7 µM
Method in brief: as §1

C2A = assay: as above; conditions: P. falciparum in erythrocytes, SYBR Green DNA, 72 h; series mostly up to 28.7 µM
Method in brief: as §1

[3] = measured here: PEO1 parental Z-AUC
[4] = TFE3-RCC UOK109 viability, measured here: UOK109 Z-AUC
[5] = TFE3-RCC viability, measured here: UOK124 Z-AUC
[6] = TFE3-RCC viability, measured here: UOK145 Z-AUC
Potency means the concentration at half of the fitted maximal effect.

In the case of `Cc1cc(O)c2c(c1)C(=O)c1cccc(O)c1C2=O`, the Z-AUC [1] is reported as -0.855 (inactive), the Z-AUC [1, 3] is reported as 0.00192 and the Z-AUC ([1]; measured here: PEO4 Z-AUC) is reported as -0.281. The z-score [2, 4] was -0.138, the z-score [2, 5] was 0.712 and the z-score [2, 6] was 0.0822.

With `Cc1ccccc1C(=O)Nc1ccc(C(=O)N2CCCC(O)c3cc(Cl)ccc32)c(C)c1` (stereo unspecified) the Z-AUC [1] was -0.543 (inactive), the Z-AUC [1, 3] was -0.255 and the Z-AUC ([1]; measured here: PEO4 Z-AUC) was 0.00137. It also gave a z-score [2, 4] of -0.031, a z-score [2, 5] of 0.501 and a z-score [2, 6] of 0.525.

For `CCC[C@H]1C[C@H](C(=O)N[C@@H]([C@@H]2O[C@@H](SC)[C@@H](O)[C@@H](O)[C@@H]2O)[C@H](C)Cl)N(C)C1`, the z-score [2, 4] was 0.606, the z-score [2, 5] was 0.328 and the z-score [2, 6] was -0.0561.

Molecule `C[C@H](CCC(=O)O)[C@H]1CC[C@H]2[C@@H]3[C@H](O)C[C@@H]4C[C@H](O)CC[C@]4(C)[C@@H]3CC[C@]12C` has a z-score [2, 4] of 0.305, a z-score [2, 5] of 0.277 and a z-score [2, 6] of 0.171.

Molecule `CC(=O)C1=C(O)C=C2Oc3c(C(C)=O)c(O)c(C)c(O)c3C2(C)C1=O` (stereo unspecified) has a z-score [2, 4] of 0.861, a z-score [2, 5] of 0.834 and a z-score [2, 6] of -0.166.

In the case of `CS(=O)(=O)N1CCc2c(-c3cnc(N)nc3)nc(N3CCOCC3)nc21`, the Z-AUC [1] is reported as -0.521 (inactive), the Z-AUC [1, 3] is reported as -0.562 and the Z-AUC ([1]; measured here: PEO4 Z-AUC) is reported as 0.0155. The Potency ([2]; TFE3-RCC UOK109 viability, active = Z-AUC below -0.8 in all three lines) was 0.0935 µM (active), the z-score [2, 4] was -2.02 and the z-score [2, 5] was -1.41. It also gave a z-score [2, 6] of -1.55.

For `NC(=O)c1ncn([C@@H]2O[C@H](CO)[C@@H](O)[C@@H]2O)c1O`, the z-score [2, 4] was 0.702, the z-score [2, 5] was 0.298 and the z-score [2, 6] was 0.0692.

With `CC(=O)N[C@@H]1[C@H](O[C@@H]2c3ccc(c(Cl)c3)Oc3cc4cc(c3O[C@H]3O[C@H](CO)[C@@H](O)[C@H](O)[C@H]3NC(=O)CCCCCCCC(C)C)Oc3ccc(cc3Cl)C[C@H]3NC(=O)[C@H](N)c5ccc(O)c(c5)Oc5cc(O)cc(c5)[C@H](NC3=O)C(=O)N[C@H]4C(=O)N[C@H]3C(=O)N[C@@H]2C(=O)N[C@@H](C(=O)O)c2cc(O)cc(O[C@H]4O[C@H](CO)[C@@H](O)[C@H](O)[C@H]4O)c2-c2cc3ccc2O)O[C@H](CO)[C@@H](O)[C@@H]1O` the z-score [2, 4] was 0.106, the z-score [2, 5] was 0.36 and the z-score [2, 6] was 0.292.

In the case of `Nc1nc2c(c(=O)[nH]1)N(C=O)[C@H](CNc1ccc(C(=O)N[C@@H](CCC(=O)O)C(=O)O)cc1)CN2`, the Z-AUC [1] is reported as 1.12 (inactive), the Z-AUC [1, 3] is reported as 1.3 and the Z-AUC ([1]; measured here: PEO4 Z-AUC) is reported as 1.01. For the same molecule, the Potency (3D7) was “inactive”, the Potency (7G8) was “inactive” and the Potency (AA1029) was “inactive”. The Potency (AS120) was “inactive”, the Potency (ATS189) was “inactive” and the Potency (ATS95) was “inactive”. For the same molecule, the Potency (C2A) was “inactive”.

`O=C(NNC(=O)c1ccc(CNS(=O)(=O)c2ccc(F)c(Cl)c2)cc1)c1ccccc1` gave a z-score [2, 4] of 0.375, a z-score [2, 5] of 0.329 and a z-score [2, 6] of 0.518.

`CN1[C@H]2CC(OC(=O)[C@@H](CO)c3ccccc3)C[C@H]1[C@H]1O[C@H]12` (stereo partly specified) showed a z-score [2, 4] of 0.573, a z-score [2, 5] of 0.895 and a z-score [2, 6] of 0.977.

In the case of `CC(=O)N[C@H]1[C@@H]([C@H](O)[C@H](O)CO)OC(C(=O)O)=C[C@@H]1N=C(N)N`, the z-score [2, 4] is reported as 0.312, the z-score [2, 5] is reported as 0.639 and the z-score [2, 6] is reported as 0.195.

Molecule `CON=C(C(=O)N[C@@H]1C(=O)N2C(C(=O)O)=C(Cn3ccc(=N)n3CCO)CS[C@H]12)c1csc(N)n1` has a z-score [2, 4] of 1.44, a z-score [2, 5] of 0.0348 and a z-score [2, 6] of 0.881.

For `CCC(C(=O)O)C1CCC(C)C(C(C)C(O)C(C)C(=O)C(CC)C2OC3(C=CC(O)[C@@]4(CC[C@](C)(C5CC[C@@](O)(CC)C(C)O5)O4)O3)C(C)CC2C)O1` (stereo partly specified), the Potency [1] was 1.38 µM (active), the Z-AUC [1, 3] was -1.77 and the Z-AUC ([1]; measured here: PEO4 Z-AUC) was -1.98. For the same molecule, the Potency (3D7) was 0.794 µM (active), the Potency (AA1029) was 0.891 µM (active) and the Potency (AS120) was 0.631 µM (active). The Potency (ATS189) was 1.26 µM (active), the Potency (ATS95) was 1.12 µM (active) and the Potency (C2A) was 1.12 µM (active).

With `N#CC(=C(O)c1ccc(Cl)cc1Cl)c1nc2cc(Cl)ccc2c(=O)[nH]1` the z-score [2, 4] was 0.465, the z-score [2, 5] was 1.29 and the z-score [2, 6] was 0.266.

Work on `CC(=O)O[C@H]1C[C@@H]2CC[C@H]3[C@H]4C[C@H]([N+]5(C)CCCCC5)[C@@H](OC(C)=O)[C@@]4(C)CC[C@@H]3[C@@]2(C)C[C@H]1N1CCCCC1` yielded a z-score [2, 4] of 0.765, a z-score [2, 5] of 0.686 and a z-score [2, 6] of -3.76.

For `C[C@H](O)[C@@H]1C(=O)N2C(C(=O)O)=C(S[C@@H]3CN[C@H](CNS(N)(=O)=O)C3)[C@@H](C)[C@@H]12`, the z-score [2, 4] was -0.714, the z-score [2, 5] was 0.967 and the z-score [2, 6] was -1.41.

Molecule `CCN1CCN(C(=O)N[C@H](C(=O)N[C@@H]2C(=O)N3C(C(=O)O)=C(CSc4nnnn4C)CS[C@@H]23)c2ccc(O)cc2)C(=O)C1=O` has a z-score [2, 4] of 3.06, a z-score [2, 5] of 1.43 and a z-score [2, 6] of 2.48.

`C=C1C[C@@]2(O)O[C@@]3(C[C@H]2C(C)C)[C@H](C)CC[C@H]13` gave a z-score [2, 4] of 0.729, a z-score [2, 5] of 0.339 and a z-score [2, 6] of 0.0529.

Molecule `Cc1cc(-c2nnc3n2CCCCC3)c(C)n1-c1ccccc1` has a z-score [2, 4] of 0.931, a z-score [2, 5] of 0.469 and a z-score [2, 6] of 0.656.

Work on `Cc1ccc(O)c(C(CCN(C(C)C)C(C)C)c2ccccc2)c1` (stereo unspecified) yielded a z-score [2, 4] of 0.603, a z-score [2, 5] of 0.794 and a z-score [2, 6] of 0.77.
